Screens deposited in PubChem BioAssay by Broad Institute.
Most compounds without a hit are left out; they make up all but 4% or so of the library.
EWS-Fli inh: EWS/Fli transcriptional activity inhibition; inhibition, % at 12.6 µM; A673 NR0B1-luciferase reporter, viability-normalised; 350,000 tested, 0.67% active;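 active means mean inhibition of at least 50% after viability correction, with every replicate also passing that limit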;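 further: firefly luciferase signal divided by Alamar Blue viability fluorescence both relative to DMSO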
MITF TRPM1 HTS: activators of MITF-driven TRPM1 promoter activity in SK-MEL-5 cells; SK-MEL-5 TRPM1-promoter luciferase, 24 h; % of positive control, neutral wells = 0; activation, % at 12.5 µM; AID 588334; 300,000 tested, 0.75% active;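 active means mean activation of at least 80% with every replicate also reaching 80%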
PAX8 inh HTS: PAX8 transcriptional activity inhibition; inhibition, % at 12.6 µM; 360,000 tested, 1.2% active; RMG-I TPO-luciferase reporter, SteadyGlo, 24 h;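 active means mean replicate inhibition at least 60% with every replicate also reaching 60%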;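 further: luciferase light reporting Pax8 driven TPO promoter activity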
Wnt act: Wnt/beta-catenin pathway activation | Wnt/beta-catenin reporter cell assay, activator, plate reader | activation, % at 9.35 µM | 300,000 tested, 1.2% active | AID 743398; in the data active means activation above about 30%, passing the limit was not always enough
TRPM1 prom inh: MITF TRPM1 promoter inhibition in SK-MEL-5 cells; SK-MEL-5 TRPM1 promoter luciferase, 24 h; inhibition, % at 12.5 µM; 330,000 tested, 0.83% active; AID 488899;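 active means mean inhibition across replicates of 60% or more, whatever share of single replicates reaches that level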
esBAF inh: inhibitors of esBAF chromatin remodeling in mouse ES cells. Bmi1-luciferase knock-in reporter, 24 h; 100% = twice the neutral-well signal. reporter increase, % at 12.5 µM. 350,000 tested, 2% active. AID 602393; in the data active means activation above about 40%;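 further: a rise in the Bmi1 reporter signal indicates esBAF inhibition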
DNA binder FP: DNA binding small molecules; 640 tested, 2% active; AC35, µM (series often up to 68 µM); shares compounds with EWS-Fli inh; AID 720586; salmon sperm DNA acridine orange fluorescence polarization;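 active means fitted curve reaches a 35% signal fall AC35 below twice the sample's top valid tested dose, actives reach about 48 µM in these data; inactive means the rest, including activity in the rising direction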;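 further: lower polarization ratio signals compound binding to DNA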
Hits are given with their value; – = inactive; ? = inconclusive; · = not tested or not shown.

SMILES	EWS-Fli inh	MITF TRPM1 HTS	PAX8 inh HTS	Wnt act	TRPM1 prom inh	esBAF inh	DNA binder FP
CN1C(=O)c2cc(NC(=O)c3ccc(Cl)cc3)ccc2OC[C@@H]2O[C@@H](CC(=O)NCc3cccc(F)c3)CC[C@H]21	61	·	–	·	·	–	–
O=C(O)c1cccc(NC(=O)c2ccc(COc3ccc(Cl)cc3)cc2)c1	–	–	–	–	–	–	·
COc1cccc(OC)c1C(=O)Nc1cc(C)nn1-c1nc2ccccc2[nH]1	58.5	–	–	–	–	·	–
O=C(C[C@@H]1CC[C@@H](NC(=O)Cc2ccccn2)[C@@H](CO)O1)NCCc1ccncc1	–	·	–	·	·	–	·
Cc1ccc(S(=O)(=O)N[C@@H]2CC[C@H](CCNC(=O)c3ccccc3F)O[C@H]2CO)cc1	–	·	–	·	·	–	·
Cc1cc(C(=O)Nc2ccc3c(c2)C(=O)N(C)[C@@H]2CC[C@@H](CC(=O)NCc4ccc(-c5ccccc5)cc4)O[C@H]2CO3)no1	66	·	–	·	·	–	–
COC(=O)C1=C(C)N(Cc2ccccc2C(F)(F)F)C(=NCc2ccc(OC)cc2)NC1c1ccc(C(F)(F)F)cc1 (stereo not drawn)	54.9	·	–	–	·	·	–
Cc1nnc(NC(=O)c2cccc(S(=O)(=O)N3CCCC3)c2)s1	–	–	–	–	–	–	·
CCc1ccc(/C=C2\SC(=S)N(CCC(=O)Nc3cc(C)on3)C2=O)cc1	63.0	–	–	–	–	·	–
COc1ccc(-n2ncc3c(N4CCC(C)CC4)ncnc32)cc1	–	·	–	–	·	–	·
O=C(N/N=C/c1ccc[nH]1)c1cc(-c2ccc(Cl)cc2)nc2ccccc12	54.3	–	–	–	–	·	–
COc1ccc(-c2coc3c(C(=O)NCc4cccs4)cccc23)c(C)c1	–	·	·	–	·	–	·
C[C@@H]1CCCCO[C@H](CN(C)S(=O)(=O)c2ccc(Cl)cc2)[C@H](C)CN([C@H](C)CO)C(=O)c2cc(NC(=O)CCC(F)(F)F)ccc2O1	–	·	–	·	·	–	·
Cc1nonc1CN(C)C(=O)c1cc(COc2ccc(F)cc2Cl)on1	–	–	–	–	–	–	·
COC(=O)C[C@@H]1CC[C@@H]2[C@H](COc3ccc(NC(=O)c4ccc(F)c(F)c4)cc3C(=O)N2C)O1	72	·	–	·	·	–	–
Cc1nc2cc(-c3ccc(Cl)cc3)nn2c(C)c1CCC(=O)NC(C)c1ccc2c(c1)OCCO2 (stereo not drawn)	56.6	–	–	–	–	–	–
Cc1cccc2c(N)c3c(nc12)CCCC3 (tested in a mixture with another compound)	–	–	–	–	–	–	·
C[C@@H]1CN([C@@H](C)CO)C(=O)Cc2cc(NS(=O)(=O)c3cccs3)ccc2O[C@H]1CN(C)Cc1ccc(Cl)c(Cl)c1	59	·	·	·	·	–	–
CO[C@H]1CN(C)C(=O)c2cc(C#N)ccc2OCC[C@H]2CC[C@@H](OC)[C@@H](CN(C)C(=O)[C@@H]1C)O2	–	·	–	·	·	–	·
Cn1cnc(CCNC(=O)C[C@H]2CC[C@@H]3[C@H](COC[C@H](O)CN3C(=O)Nc3ccc(F)cc3)O2)c1	–	·	–	·	·	–	·
COc1cc(OC)cc(-c2cc3nc(C)c(CCC(=O)NCc4ccccc4)c(C)n3n2)c1	57.4	–	–	–	–	–	–
Cc1ccc2c(C(=O)CN3CCSCC3)c(C)[nH]c2c1	·	–	·	·	–	–	·
C[C@H](CO)N1C[C@H](C)[C@H](CN(C)Cc2ccc(C(=O)Nc3ccccc3N)cc2)Oc2ccc(N(C)C)cc2C1=O	64.5	·	76.1	·	·	–	–
Cc1cc2ccccc2cc1C(=O)c1ccccc1	–	–	–	–	–	·	·
S=c1[nH]nc(-c2cc(-c3ccccc3)n[nH]2)n1/N=C/C(Br)=C/c1ccccc1	75.0	·	–	–	·	·	–
SMILES	EWS-Fli inh	MITF TRPM1 HTS	PAX8 inh HTS	Wnt act	TRPM1 prom inh	esBAF inh	DNA binder FP
O=C(C[C@H]1CC[C@@H](NS(=O)(=O)c2ccccc2)[C@H](CO)O1)N1CCC(Cc2ccccc2)CC1	–	·	–	·	·	·	·
CCc1ccc(NC(=O)c2cc(C)on2)cc1	–	?	·	–	–	–	·
COc1ccc(S(=O)(=O)N(C)C[C@H]2Oc3ccc(NC(=O)Cn4cnnn4)cc3CC(=O)N([C@H](C)CO)C[C@H]2C)cc1	–	·	·	·	·	–	·
CCc1ccc(/C=C2\SC(=S)N(CCCC(=O)NC3=NCCS3)C2=O)cc1	76.8	·	–	–	·	–	–
C[C@H]1CN([C@@H](C)CO)C(=O)c2cc(N(C)C)ccc2O[C@H]1CN(C)Cc1ccc(C(=O)Nc2ccccc2N)cc1	60.8	·	–	·	·	–	–
C[C@H](CO)N1C[C@H](C)[C@@H](CN(C)C(=O)CCCN(C)C)OCCCC[C@H](C)Oc2ccc(NS(C)(=O)=O)cc2C1=O	–	·	–	·	·	–	·
CCc1nc(N)nc(N)c1-c1ccc(Cl)cc1	63.6	–	–	–	–	–	–
C[C@@H]1CN([C@H](C)CO)C(=O)Cc2cc(NC(=O)CCCCCC(=O)Nc3ccccc3N)ccc2O[C@@H]1CN(C)CC1CCCCC1	61	·	–	·	·	–	–
COc1ccccc1CNC(=O)C[C@H]1CC[C@H]2[C@@H](COC[C@H](O)CN2C(=O)Nc2ccc(F)cc2)O1	–	·	–	·	·	–	·
C[C@@H]1CN([C@H](C)CO)C(=O)Cc2cc(N(C)C)ccc2O[C@H]1CN(C)Cc1ccc(C(=O)Nc2ccccc2N)cc1	59.0	·	–	·	·	–	–
Cc1sc2nc(CN3CCC(C)CC3)nc(Cl)c2c1C	72.5	·	–	–	·	·	–
COC(=O)C[C@H]1CC[C@H]2[C@H](COc3ccc(NC(=O)Nc4cccc(Cl)c4)cc3C(=O)N2C)O1	79.6	·	–	·	·	–	–
O=[N+]([O-])c1ccc(COn2nnc3ccccc32)cc1	–	–	–	–	–	·	·
COc1ccc(CN(C)C[C@H]2OCCCC[C@H](C)Oc3ccc(NC(=O)Cc4ccccc4)cc3C(=O)N([C@H](C)CO)C[C@H]2C)cc1	–	·	–	·	·	–	·
Cc1noc(C)c1NC(=O)Nc1cccc2c1O[C@H](CN(C)Cc1ccccc1)[C@@H](C)CN([C@H](C)CO)C2=O	–	·	–	·	·	–	·
C#CCNC(=O)C1=C[C@H](c2ccc(C#C)cc2)C[C@H](OCCCCO)O1	–	·	–	·	·	·	·
COC(=O)C[C@@H]1CC[C@@H]2[C@@H](COc3ccc(NC(=O)Nc4cccc(C#N)c4)cc3C(=O)N2C)O1	76.3	·	–	·	·	–	–
